Compound activity deposited in PubChem by National Center for Advancing Translational Sciences (NCATS).
D3 antag: antagonists of human D3 dopamine receptor. P35462. max response, negative = inhibition, %. AID 652054. 2.5% of 360,000 active. D3R cells, DiscoveRx beta-arrestin luminescence, antagonist mode; active compounds read low; in the data active means max response below about -50%; inconclusive means no clear call, values can overlap the other calls; further: on the % scale 0 is the no-effect control and ±100 the full control effect
Target sequence (P35462 whole entry, looked up): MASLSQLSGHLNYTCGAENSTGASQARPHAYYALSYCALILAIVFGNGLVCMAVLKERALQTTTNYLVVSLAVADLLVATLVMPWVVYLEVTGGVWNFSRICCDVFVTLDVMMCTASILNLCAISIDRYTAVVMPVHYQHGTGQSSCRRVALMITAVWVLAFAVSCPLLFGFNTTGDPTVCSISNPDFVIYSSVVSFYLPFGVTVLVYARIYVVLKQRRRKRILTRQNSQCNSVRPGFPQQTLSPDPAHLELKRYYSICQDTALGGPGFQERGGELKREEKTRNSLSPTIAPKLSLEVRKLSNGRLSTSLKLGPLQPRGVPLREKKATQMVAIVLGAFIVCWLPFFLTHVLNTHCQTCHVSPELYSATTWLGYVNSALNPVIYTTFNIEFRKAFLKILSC
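Cells plated overnight at 1500 cells/well, then exposed to library compounds with dopamine controls for 90 minutes at 37 degrees C. DiscoveRx reagent added for 30–60 minutes at room temperature; luminescence read, quantitative HTS format.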
IL1B secr inh: inflammasome signaling inhibition, IL-1 beta readout. 4.7% of 360,000 active. THP-1 LPS/ATP IL-1B secretion, AlphaLISA, 16 h; active compounds read low. activity change, % at 57.5 µM; in the data active means activity change below about -50%; inconclusive means mostly about -30% to -49%; further: on the % scale 0 is the no-effect control and ±100 the full control effect
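Secreted IL-1B measured by AlphaLISA bead assay after 16 h compound exposure of THP-1 cells; compounds (final up to 57.5 uM) added 1 h before LPS (250 ng/mL) and ATP (1.25 mM) stimulation; lower signal means less secretion.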
ClpP mod: qHTS Assay for Activators of ClpP | ATP-dependent Clp protease proteolytic subunit (Bacillus subtilis (strain 168)), P80244 | Potency, µM (titrated, usually from 57.5 µM), for inactives: at the top dose activity change, negative = active | AID 651965, 2013 | purified B. subtilis ClpP, FRET peptide cleavage, 20 min | 1.9% of 340,000 active; active means well fitted falling curve with a large enough effect; inconclusive means small, poorly fitted or top-dose-only effect; inactive means no such curve, though single readings can be large or run the other way; further: potency means the concentration at half of the fitted maximal effect; the source files actives as falling curves though it sought activators and does not explain the sign; nearly all actives have a fitted effect of over 65% in size
Target sequence (P80244 whole entry, looked up): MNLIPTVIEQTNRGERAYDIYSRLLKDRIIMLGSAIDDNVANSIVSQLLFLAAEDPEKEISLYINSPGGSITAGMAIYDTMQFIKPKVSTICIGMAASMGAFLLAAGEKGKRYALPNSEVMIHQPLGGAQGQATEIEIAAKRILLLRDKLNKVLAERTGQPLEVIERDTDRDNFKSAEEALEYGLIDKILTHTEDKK
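FRET quenching reversal measured ClpP activation: 10 microg/mL B. subtilis ClpP at pH 8 with the FRET-FV decapeptide, read at 430 nm after 320 nm excitation. The 20-min minus 0-min signal was scaled between DMSO/no-enzyme wells and ADEP (5.8 microM final).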
D3 ag: D3 dopamine receptor (human) agonism; D3R DiscoveRx beta-arrestin cells, luminescence, 90 min; max activation, %; 0.58% of 410,000 active; AID 652048; in the data active means max activation above about 30%; further: 0% is about no effect
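Cells at 1500/well, incubated overnight, then treated with pinned compounds (dopamine as control) for 90 min at 37 degrees C. DiscoveRx reagent added for 30 - 60 minutes at room temperature; luminescence read.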
TDP1 cell CPT: DT40-hTDP1 cell growth loss with CPT; 12% of 420,000 active; Potency, µM (highest dose often 46.2 µM), for the others: at the highest dose activity change, negative = growth inhibition, most hits filed as inhibitors; chicken DT40 Tdp1-/-;hTDP1 cells + 20 nM CPT, ATP luminescence, 48 h; further: potency means the concentration at half of the fitted maximal effect; on the % scale 0 is the no-effect control and ±100 the full control effect; nearly all actives have a fitted effect of over 55% in size
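Cell growth measured by CellTiter-Glo luminescence after a minimum 48 h, 37 C compound exposure with 20 nM CPT in Tdp1-knockout DT40 cells stably expressing hTDP1, seeded 400/well; qHTS titration format.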
DT40 TDP1 no CPT: qHTS for Inhibitors of human tyrosyl-DNA phosphodiesterase 1 (TDP1): qHTS in cells in absence of CPT; DT40 Tdp1-/- hTDP1 cells, no CPT, ATP luminescence, 48 h; Potency, µM (series often up to 46.2 µM), without a hit: at the top dose activity change, negative = growth inhibition, hits mostly inhibitors; 15% of 420,000 active; AID 686978, 2013; further: potency means the concentration at half of the fitted maximal effect; on the % scale 0 is the no-effect control and ±100 the full control effect; nearly all actives have a fitted effect of over 55% in size
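Chicken DT40 Tdp1-/- cells complemented with human TDP1, screened without camptothecin (DMSO vehicle only), 400 cells/well. Compounds pin-transferred, cells incubated at 37 °C for at least 48 hr. Growth read as ATP-dependent luminescence (CellTiter-Glo, 30 min at RT).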
* hit, by the source's call; ? = inconclusive; nt = no result given; [ ] = another dose, or the depositor's remark. Rows were chosen to be rich in hits. Some 21% of all compounds tested hit in one or more screens of this group. Unless noted, the call rests on the fitted dose curve; in most records, active means well fitted inhibition curve with a large enough effect; inconclusive means small, poorly fitted or top-dose-only effect; inactive means flat fitted curve, though single readings scatter.

SMILES	D3 antag	IL1B secr inh	ClpP mod	D3 ag	TDP1 cell CPT	DT40 TDP1 no CPT
C[C@H]1CN([C@@H](C)CO)C(=O)c2cccc(NS(=O)(=O)c3ccc(Cl)cc3)c2O[C@@H]1CN(C)CC1CCCCC1	8.3	16.0	0.1%	3.2	?	?
COc1ccc(NC(=O)C2CCN(C(=O)c3ccc(OC)cc3)CC2)cc1	-4.5	13.3	0.0%	-7.0	14.6µM*	?
CCOc1ccccc1N=NC1C(=O)N(C(N)=S)N=C1C (configuration not stated)	12.6	40.6	0.3%	23.3	16.4µM*	3.66µM*
CC(=O)N[C@H]1[C@H]([C@H](O)[C@H](O)CO)OC(C(=O)O)=C[C@@H]1N=C(N)N	nt	nt	nt	-7.0	-19.5%	-16.5%
COC(=O)c1cnn(-c2ccc(C(=O)Nc3cc(OC)c(OC)c(OC)c3)cc2)c1N	nt	nt	-0.2%	-1.4	?	?
COc1ccccc1NC(=O)Nc1ccccc1C(=O)NCCCN1CCOCC1	1.5	-8.5	2.8%	-1.1	0.7%	?
S=C(S)OC1CC2CC1C1CCCC21 (configuration not stated)	-80.5*	-4.7	-3.0%	11.2	-2.4%	?
COc1ccc(Nc2cc(C)c3ccc(O)cc3n2)cc1	?	-50.2*	-7.8%	-22.6	23.1µM*	16.4µM*
OC1CCCN(CC(O)COc2ccc(-c3ccccc3)cc2)C1 (configuration not stated)	-4.1	-26.1	nt	-6.6	?	23.1µM*
COc1ccc(-c2cc(CS(=O)(=O)c3ccccc3)on2)cc1	0.0	-15.7	nt	-6.4	-7.7%	-4.8%
CCc1ccc(NC(=O)CSCc2nc(N)nc(Nc3ccccc3CC)n2)cc1	-16.9	?	-3.6%	2.4	14.6µM*	?
CCN1CCc2c(sc(-n3cccc3)c2C(C)NC(=O)Nc2ccc(Br)cc2)C1 (configuration not stated)	nt	nt	1.0%	-20.7	16.4µM*	13µM*
CC(C)CC(=O)Nc1ccc(-c2cn3cccnc3n2)cc1	0.0	-3.3	3.4%	-0.8	-26.6%	-17.8%
COC(=O)CC1=C(C(=O)OC)C(c2cccs2)C(C#N)=C(N)O1 (configuration not stated)	-76.9*	-27.7	-6.4%	-6.2	-19.2%	-0.6%
CCC(C)c1ccccc1NC(=O)COC(=O)c1ccc2[nH]c3c(c2c1)CCCC3 (configuration not stated)	8.1	-10.6	31.6µM*	9.9	16.4µM*	18.4µM*
CCN(c1ccccc1)c1nnc(NC(=O)Nc2ccc(Br)cc2F)s1	nt	nt	1.3%	-6.5	?	?
COc1ccc(-c2c(=O)n(OCc3ccccn3)c3ccccc3[n+]2[O-])cc1OC	7.0	2.8	-1.5%	0.5	-28.7%	?
CC(C)(C)C1CCN2CCCC(c3ccc([N+](=O)[O-])cc3)(C1)C21OCCO1 (configuration not stated)	30.8	25.5	0.5%	16.4	20.6µM*	?
CCc1ccccc1NC(=O)c1cnn2c(C(F)(F)F)cc(-c3ccc(OC)c(OC)c3)nc12	nt	nt	-2.8%	2.5	nt	nt
O=c1cc(N2CCN(c3ccccc3Cl)CC2)[nH]c(=O)n1Cc1ccc(F)cc1	?	18.2	nt	-13.5	4.61µM*	1.46µM*
Cc1cc(NCCCn2ccnc2)n2nc(-c3ccc(Cl)cc3)cc2n1	21.9	-65.4*	?	-5.5	-21.6%	?
COc1cc(NC(=O)CN2CCN(CC(=O)Nc3ccccc3OC)CC2)cc(OC)c1	-21.4	-9.7	-1.1%	-3.2	16.4µM*	?
Cc1ccc(-c2nc(CS(=O)CC(=O)NCCN3CCCCCC3)c(C)o2)cc1 (configuration not stated)	-2.3	-14.2	-9.8%	1.7	-24.8%	?
Cc1ccc(C)c(CN2C(=O)c3ccccc3Sc3ccc(C(=O)NCCCOC(C)C)cc32)c1	nt	nt	-1.4%	-0.8	?	20.6µM*
CC(C)CNS(=O)(=O)c1cc2c3c(c1)CCC(=O)N3CCC2	2.6	29.5	-2.2%	6.0	-2.8%	4.1%
SMILES	D3 antag	IL1B secr inh	ClpP mod	D3 ag	TDP1 cell CPT	DT40 TDP1 no CPT
O=C(NCC(O)c1ccccc1)c1cccs1 (configuration not stated)	-4.2	-12.6	1.5%	-6.2	-1.8%	-16.6%
COc1ccc(OCC(=O)Nc2ccc(C(=O)OCc3cc(=O)n4nc(C)sc4n3)cc2)cc1	nt	nt	4.6%	-8.1	13µM*	20.6µM*
COc1cccc(Cc2nc3ccccc3nc2SCC(=O)N2CCCCC2C)c1 (configuration not stated)	nt	nt	-7.2%	-11.4	?	5.17µM*
Cc1c(Br)cnc2ccccc12	nt	nt	-1.5%	nt	11.2%	4.6%
COc1ccccc1NC(=O)c1c(NCc2ccc(C)o2)sc2c1CCC(C)C2 (configuration not stated)	nt	nt	-1.7%	-13.8	18.4µM*	?
O=S(=O)(c1ccccc1)N1CCC2(CCCN(c3ccncc3)C2)CC1	nt	nt	nt	nt	2.06µM*	1.16µM*
Cc1cc2nc3c(c(=O)n2[nH]1)CCCC3	0.0	-2.0	-17.3%	7.8	?	?
S=c1[nH]nc(-c2ccccc2Cl)n1CC1CCCO1 (configuration not stated)	6.9	18.8	-0.9%	8.9	-0.9%	-0.2%
CC(=Nc1ccccc1)C1=C(O)C(Cc2ccccc2)NC1=O (configuration not stated)	0.0	23.5	-19.6%	-13.3	0.0116µM*	0.0058µM*
Cc1cc2c(c(-c3ccc(Cl)cc3)c1)OC(CNC(=O)Cc1c(C)noc1C)C2 (configuration not stated)	nt	nt	nt	nt	-0.4%[9.04 µM]	-17.9%
Cc1[nH]c2ccc(F)cc2c1CCNC(=O)c1cc2cc(Cl)ccc2oc1=O	nt	nt	5.1%	-1.2	2.0%	-23.7%
COCCn1c(N)c(N(Cc2ccccc2)C(=O)c2ccc(N3CCCC3=O)cc2)c(=O)[nH]c1=O	0.3	-4.6	-3.4%	-5.3	-11.2%	29.7%
COc1ccc(NC(=O)c2cccc3c(-c4ccc(O)c(OC)c4)coc23)cc1	115.9	-1.3	-7.0%	2.9	?	18.4µM*
CCOC(=O)c1cnc(NCc2ccc(Cl)cc2)c2ccccc12	nt	nt	4.1%	-17.7	?	-24.0%
COc1ccc(C2Nc3cccc4cccc(c34)N2)cc1	-8.8	28.7	-16.3%	1.0	20.6µM*	?
CCNc1ncc2nc(-c3ccc(OC)cc3)c(=O)n(Cc3ccc(F)cc3)c2n1	nt	nt	nt	nt	-10.9%	6.2%
